Laboratory results: PubChem BioAssay AID1159580 (chemical genetic matrix, 2015)
Among all 5,500 compounds or so, about 2,000 (36%) were called active. About 18% were inconclusive and are not listed. Cut-off read from the data, not from the text of the source: active = normalized growth mostly below about 0.91 (no sharp cut-off); inconclusive = no clear call, values can overlap the other calls; inactive = mostly above about 0.92. The list shows a part of the results.

Assay: chemical genetic growth profiling, strain panel (AID 1159580);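 note: tested at 20 µM; growth read once vehicle control cultures reached saturation at 30 °C; 1 = growth at the plate median or of vehicle wells; lower values mean less growth of the strain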
Conditions: S. cerevisiae deletion strains, growth OD

Measured: normalized growth

C[C@@H]1O[C@@H](O[C@H]2C[C@@H](O)[C@]3(CO)[C@H]4[C@H](O)C[C@]5(C)[C@@H](C6=CC(=O)OC6)CC[C@]5(O)[C@@H]4CC[C@]3(O)C2)[C@H](O)[C@H](O)[C@H]1O
inactive: locus YAL040C, strain CLN3, active compounds read low 0.989 | locus YCL061C, strain MRC1 (second series), active compounds read low 0.996 | locus YDR150W, strain NUM1, active compounds read low 1 | locus YDR363W, strain ESC2, active compounds read low 0.984 | locus YER002W, strain NOP16, active compounds read low 1.02 | locus YGR078C, strain PAC10, active compounds read low 0.985 | locus YGR229C, strain SMI1, active compounds read low 0.993 | locus YJR075W, strain HOC1, active compounds read low 0.997 | locus YMR263W, strain SAP30, active compounds read low 0.996 | locus YMR307W, strain GAS1, active compounds read low 0.995 | locus YNL175C, strain NOP13, active compounds read low 1.02 | locus YNL197C, strain WHI3, active compounds read low 1.03 | locus YNL224C, strain SQS1, active compounds read low 0.988 | locus YOR083W, strain WHI5 (second series), active compounds read low 1
